{
  "source": "PubChem BioAssay (NCATS)",
  "note": "“And” between values parts separate entries of the source, which are not always exact repeats. Equal values may be shown once. Inconclusive results are not listed. Unmarked numbers belong to inactive results. The source made the active and inactive calls. The call rests on the fitted dose curve; in most records, active means well fitted inhibition curve with a large enough effect; inconclusive means small, poorly fitted or top-dose-only effect; inactive means flat fitted curve, though single readings scatter. Further: nearly all actives have a fitted effect of over 60% in size. Potency means the concentration at half of the fitted maximal effect.",
  "data": [
    {"tested_on": "GB4", "test": "qHTS profiling for inhibitors of Plasmodium falciparum proliferation (AID 504749);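 on activity, negative = inhibition: 0% = DMSO vehicle and full inhibition = artemisinin control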", "details": "P. falciparum in erythrocytes, SYBR Green DNA, 72 h; series mostly up to 28.7 µM; activity, negative = inhibition: at the top concentration", "procedure,_shortened": "(§1)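 Parasite proliferation within erythrocytes, 72 h exposure. Endpoint: SYBR Green I fluorescence after overnight lysis at room temperature. Controls: 0.29 uM artemisinin, DMSO.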", "values": [
      {"smiles": "COCCCCC(=NOCCN)c1ccc(C(F)(F)F)cc1", "Potency": "5.36 µM (active)"},
      {"smiles": "CCCCCN(C)CCC(O)(P(=O)(O)O)P(=O)(O)O", "activity, negative = inhibition": "5.98%"},
      {"smiles": "COc1ccc(Cc2nccc3cc(OC)c(OC)cc23)cc1OC", "activity, negative = inhibition": "-5.03% [at 12.8 µM]"}
    ]},
    {"tested_on": "ICS", "test": "qHTS profiling for inhibitors of Plasmodium falciparum proliferation (AID 504749);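 on activity, negative = inhibition: 0% = DMSO vehicle and full inhibition = artemisinin control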", "details": "P. falciparum in erythrocytes, SYBR Green DNA, 72 h; series mostly up to 28.7 µM; activity, negative = inhibition: at the top concentration", "procedure,_shortened": "as §1", "values": [
      {"smiles": "CCCCCN(C)CCC(O)(P(=O)(O)O)P(=O)(O)O", "activity, negative = inhibition": "4.23%"},
      {"smiles": "O=c1[nH]cnc2c1ncn2[C@H]1CC[C@@H](CO)O1", "Potency": "10 µM (active)"},
      {"smiles": "COc1ccc(Cc2nccc3cc(OC)c(OC)cc23)cc1OC", "activity, negative = inhibition": "-5.82% [at 12.8 µM]"}
    ]},
    {"tested_on": "JCK", "test": "qHTS profiling for inhibitors of Plasmodium falciparum proliferation (AID 504749);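 on activity, negative = inhibition: 0% = DMSO vehicle and full inhibition = artemisinin control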", "details": "P. falciparum in erythrocytes, SYBR Green DNA, 72 h; series mostly up to 28.7 µM; activity, negative = inhibition: at the top concentration", "procedure,_shortened": "as §1", "values": [
      {"smiles": "CCCCCN(C)CCC(O)(P(=O)(O)O)P(=O)(O)O", "activity, negative = inhibition": "14%"},
      {"smiles": "O=c1[nH]cnc2c1ncn2[C@H]1CC[C@@H](CO)O1", "activity, negative = inhibition": "10.4%"},
      {"smiles": "COc1ccc(Cc2nccc3cc(OC)c(OC)cc23)cc1OC", "activity, negative = inhibition": "7.05% [at 12.8 µM]"}
    ]},
    {"tested_on": "N140", "test": "qHTS profiling for inhibitors of Plasmodium falciparum proliferation (AID 504749);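 on activity, negative = inhibition: 0% = DMSO vehicle and full inhibition = artemisinin control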", "details": "P. falciparum in erythrocytes, SYBR Green DNA, 72 h; series mostly up to 28.7 µM; activity, negative = inhibition: at the top concentration", "procedure,_shortened": "as §1", "values": [
      {"smiles": "CCCCCN(C)CCC(O)(P(=O)(O)O)P(=O)(O)O", "activity, negative = inhibition": "7.58%"},
      {"smiles": "O=c1[nH]cnc2c1ncn2[C@H]1CC[C@@H](CO)O1", "activity, negative = inhibition": "-25.7%"},
      {"smiles": "COc1ccc(Cc2nccc3cc(OC)c(OC)cc23)cc1OC", "activity, negative = inhibition": "-6.11% [at 12.8 µM]"}
    ]},
    {"tested_on": "P94_40", "test": "qHTS profiling for inhibitors of Plasmodium falciparum proliferation (AID 504749)", "details": "P. falciparum in erythrocytes, SYBR Green DNA, 72 h; series mostly up to 28.7 µM; activity, negative = inhibition: at the top concentration", "procedure,_shortened": "as §1", "values": [
      {"smiles": "CCCCCN(C)CCC(O)(P(=O)(O)O)P(=O)(O)O", "activity, negative = inhibition": "8.11%"},
      {"smiles": "O=c1[nH]cnc2c1ncn2[C@H]1CC[C@@H](CO)O1", "activity, negative = inhibition": "4.36%"},
      {"smiles": "COc1ccc(Cc2nccc3cc(OC)c(OC)cc23)cc1OC", "activity, negative = inhibition": "-17.2% [at 12.8 µM]"}
    ]},
    {"tested_on": "PAD", "test": "qHTS profiling for inhibitors of Plasmodium falciparum proliferation (AID 504749)", "details": "P. falciparum in erythrocytes, SYBR Green DNA, 72 h; series mostly up to 28.7 µM; activity, negative = inhibition: at the top concentration", "procedure,_shortened": "as §1", "values": [
      {"smiles": "CCCCCN(C)CCC(O)(P(=O)(O)O)P(=O)(O)O", "activity, negative = inhibition": "14.6%"},
      {"smiles": "O=c1[nH]cnc2c1ncn2[C@H]1CC[C@@H](CO)O1", "activity, negative = inhibition": "-13%"},
      {"smiles": "COc1ccc(Cc2nccc3cc(OC)c(OC)cc23)cc1OC", "activity, negative = inhibition": "-8.82% [at 12.8 µM]"}
    ]},
    {"tested_on": "PC15", "test": "qHTS profiling for inhibitors of Plasmodium falciparum proliferation (AID 504749)", "details": "P. falciparum in erythrocytes, SYBR Green DNA, 72 h; series mostly up to 28.7 µM; activity, negative = inhibition: at the top concentration", "procedure,_shortened": "as §1", "values": [
      {"smiles": "CCCCCN(C)CCC(O)(P(=O)(O)O)P(=O)(O)O", "activity, negative = inhibition": "8.37%"},
      {"smiles": "O=c1[nH]cnc2c1ncn2[C@H]1CC[C@@H](CO)O1", "activity, negative = inhibition": "-6.95%"},
      {"smiles": "COc1ccc(Cc2nccc3cc(OC)c(OC)cc23)cc1OC", "activity, negative = inhibition": "12.9% [at 12.8 µM]"}
    ]},
    {"tested_on": "PC26", "test": "qHTS profiling for inhibitors of Plasmodium falciparum proliferation (AID 504749)", "details": "P. falciparum in erythrocytes, SYBR Green DNA, 72 h; series mostly up to 28.7 µM; activity, negative = inhibition: at the top concentration", "procedure,_shortened": "as §1", "units": {"activity, negative = inhibition": "%"}, "values": [
      {"smiles": "COCCCCC(=NOCCN)c1ccc(C(F)(F)F)cc1", "Potency": "6.75 µM (active)"},
      {"smiles": "CCCCCN(C)CCC(O)(P(=O)(O)O)P(=O)(O)O", "activity, negative = inhibition": 9.13},
      {"smiles": "O=c1[nH]cnc2c1ncn2[C@H]1CC[C@@H](CO)O1", "activity, negative = inhibition": -11.5}
    ]},
    {"tested_on": "PC49", "test": "qHTS profiling for inhibitors of Plasmodium falciparum proliferation (AID 504749)", "details": "P. falciparum in erythrocytes, SYBR Green DNA, 72 h; series mostly up to 28.7 µM; activity, negative = inhibition: at the top concentration", "procedure,_shortened": "as §1", "values": [
      {"smiles": "CCCCCN(C)CCC(O)(P(=O)(O)O)P(=O)(O)O", "activity, negative = inhibition": "6.03%"},
      {"smiles": "O=c1[nH]cnc2c1ncn2[C@H]1CC[C@@H](CO)O1", "activity, negative = inhibition": "6.74%"},
      {"smiles": "COc1ccc(Cc2nccc3cc(OC)c(OC)cc23)cc1OC", "activity, negative = inhibition": "10.5% [at 12.8 µM]"}
    ]},
    {"tested_on": "SC27B", "test": "qHTS profiling for inhibitors of Plasmodium falciparum proliferation (AID 504749)", "details": "P. falciparum in erythrocytes, SYBR Green DNA, 72 h; series mostly up to 28.7 µM; activity, negative = inhibition: at the top concentration", "procedure,_shortened": "as §1", "values": [
      {"smiles": "CCCCCN(C)CCC(O)(P(=O)(O)O)P(=O)(O)O", "activity, negative = inhibition": "7.21%"},
      {"smiles": "O=c1[nH]cnc2c1ncn2[C@H]1CC[C@@H](CO)O1", "activity, negative = inhibition": "-6.97%"},
      {"smiles": "COc1ccc(Cc2nccc3cc(OC)c(OC)cc23)cc1OC", "activity, negative = inhibition": "-6% [at 12.8 µM]"}
    ]},
    {"tested_on": "TAB109", "test": "qHTS profiling for inhibitors of Plasmodium falciparum proliferation (AID 504749)", "details": "P. falciparum in erythrocytes, SYBR Green DNA, 72 h; series mostly up to 28.7 µM; activity, negative = inhibition: at the top concentration", "procedure,_shortened": "as §1", "values": [
      {"smiles": "CCCCCN(C)CCC(O)(P(=O)(O)O)P(=O)(O)O", "activity, negative = inhibition": "15.3%"},
      {"smiles": "O=c1[nH]cnc2c1ncn2[C@H]1CC[C@@H](CO)O1", "activity, negative = inhibition": "-22.3%"},
      {"smiles": "COc1ccc(Cc2nccc3cc(OC)c(OC)cc23)cc1OC", "activity, negative = inhibition": "-1.48% [at 12.8 µM]"}
    ]},
    {"tested_on": "W2", "test": "qHTS profiling for inhibitors of Plasmodium falciparum proliferation (AID 504749)", "details": "P. falciparum in erythrocytes, SYBR Green DNA, 72 h; series mostly up to 28.7 µM; activity, negative = inhibition: at the top concentration", "procedure,_shortened": "as §1", "values": [
      {"smiles": "COCCCCC(=NOCCN)c1ccc(C(F)(F)F)cc1", "Potency": "2.69 µM (active)"},
      {"smiles": "CCCCCN(C)CCC(O)(P(=O)(O)O)P(=O)(O)O", "activity, negative = inhibition": "14.2%"},
      {"smiles": "O=c1[nH]cnc2c1ncn2[C@H]1CC[C@@H](CO)O1", "Potency": "13.5 µM (active)"},
      {"smiles": "COc1ccc(Cc2nccc3cc(OC)c(OC)cc23)cc1OC", "activity, negative = inhibition": "-11.3% [at 12.8 µM]"}
    ]},
    {"tested_on": "HEK293", "test": "Cytotoxic Profiling of Annotated Libraries Using Quantitative High-Throughput Screening (AID 1296008); on max response: on the % scale 0 is the no-effect control and ±100 the full control effect", "details": "Five cell lines viability, CellTiter-Glo ATP luminescence, 48-72 h; max response: stronger effect = lower value", "procedure,_shortened": "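Compounds were pin-transferred onto cells and incubated 48 or 72 hr at 37 degree Celsius, 95% humidity. CellTiter-Glo was added, plates sat 10 min at room temperature, then ATP-coupled luminescence was imaged as the viability read-out.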", "units": {"max response": "%"}, "values": [
      {"smiles": "NC(=O)c1cnc(-c2ccc(C3(N)CCC3)cc2)c(-c2ccccc2)c1", "Potency": "23.5 µM (active) and 18.4 µM (active)"},
      {"smiles": "Oc1ccc(C2=Cc3ccc(O)cc3OC2)cc1", "Potency": "9.35 µM (active)"},
      {"smiles": "COc1ccc(-n2c(C)c([N+](=O)[O-])c3ccc(O)cc32)cc1", "max response": -7.19},
      {"smiles": "CN[C@@H](C)C(=O)N[C@H]1CN(C(=O)CC(C)C)CC[C@H]2CC[C@@H](C(=O)NC(c3ccccc3)c3ccccc3)N2C1=O", "max response": -1.1},
      {"smiles": "Cc1ccc([C@@H]2O[C@H](CO)[C@@H](O)[C@H](O)[C@@H]2O)cc1Cc1ccc(-c2ccc(F)cc2)s1", "Potency": "14.8 µM (active)"},
      {"smiles": "CC(C)n1cnc2c(NCCCCCCNC(=O)OC(C)(C)C)nc(NCCO)nc21", "Potency": "14.8 µM (active)"},
      {"smiles": "O=C1NC(=O)C(=Cc2ccc3nccnc3c2)S1", "max response": -10.3},
      {"smiles": "O=c1cc(-c2ccccc2)oc2cc(O)c(O)c(O)c12", "max response": -21.5},
      {"smiles": "Clc1ccc(C(c2ccc(Cl)cc2)n2cc[n+](CC(OCc3ccc(Cl)cc3Cl)c3ccc(Cl)cc3Cl)c2)cc1", "note": "(stereo not given)", "Potency": "14.8 µM (active)"},
      {"smiles": "Cc1ccc(C(=O)Nc2cccc(C(F)(F)F)c2)cc1Nc1nc(-c2cccnc2)nc2c1cnn2C", "Potency": "13.2 µM (active)"},
      {"smiles": "O=C(NOCC(O)CO)c1cc(Br)c(F)c(F)c1Nc1ccc(I)cc1F", "note": "(stereo not given)", "max response": 0.434},
      {"smiles": "CCc1ccc(C=C2SC(=S)NC2=O)cc1", "max response": -22.6},
      {"smiles": "CNC1CCC(N(Cc2cccc(-c3ccncc3)c2)C(=O)c2sc3c(F)ccc(F)c3c2Cl)CC1", "note": "(stereo not given)", "Potency": "13.2 µM (active) and 13 µM (active)"},
      {"smiles": "COc1cc2ncnc(Nc3ccc(F)c(Cl)c3)c2cc1OCCCN1CCOCC1", "Potency": "7.62 µM (active) and 16.8 µM (active)"},
      {"smiles": "Nc1nc(F)nc2c1ncn2[C@@H]1O[C@H](COP(=O)(O)O)[C@@H](O)[C@H]1O", "max response": -8.85},
      {"smiles": "CC[C@@H]1C=C(C)C[C@H](C)C[C@H](OC)[C@H]2O[C@@](O)(C(=O)C(=O)N3CCCC[C@@H]3C(=O)O[C@H](C(C)=C[C@@H]3CC[C@H](Cl)[C@H](OC)C3)[C@H](C)[C@@H](O)CC1=O)[C@H](C)C[C@H]2OC", "Potency": "16.6 µM (active)"},
      {"smiles": "COc1cc(N2CCC(N3CCN(C)CC3)CC2)ccc1Nc1ncnc(Nc2ccccc2S(=O)(=O)C(C)C)n1", "Potency": "14.6 µM (active)"},
      {"smiles": "O=C(O)c1cc(O)c2c(c1)C(=O)c1cccc(O)c1C2=O", "max response": -16.6}
    ]}
  ]
}
